Source: PubChem BioAssay (NMMLSC)
GSH bead fluor – GSH bead compound fluorescence profile; fluorescence (KMESF) at 10 µM; GSH beads flow cytometry, compound fluorescence 488/530 nm; hits give high values; actives 0.25% (n = 190,000); AID 1776; in the data active = fluorescence above about 89;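 note: glutathione beads carrying GST-tagged Bcl family fusion proteins plus one bare bead set; values are compound well signal with DMSO vehicle wells as background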
RGS4-Gao reg – human RGS4-Galphao interaction regulation | binding response (% of control), % at 10 µM | Multiplexed bead flow cytometry, RGS4-Galphao binding; actives lie on both sides | AID 1415 | P09471 | actives 0.33% (n = 220,000); in the data active = binding response below about 49% or above about 150%; inactive = in between;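 note: fluorescent Galphao activated with aluminum fluoride binding bead-coupled RGS4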
Target sequence (P09471 whole entry, looked up): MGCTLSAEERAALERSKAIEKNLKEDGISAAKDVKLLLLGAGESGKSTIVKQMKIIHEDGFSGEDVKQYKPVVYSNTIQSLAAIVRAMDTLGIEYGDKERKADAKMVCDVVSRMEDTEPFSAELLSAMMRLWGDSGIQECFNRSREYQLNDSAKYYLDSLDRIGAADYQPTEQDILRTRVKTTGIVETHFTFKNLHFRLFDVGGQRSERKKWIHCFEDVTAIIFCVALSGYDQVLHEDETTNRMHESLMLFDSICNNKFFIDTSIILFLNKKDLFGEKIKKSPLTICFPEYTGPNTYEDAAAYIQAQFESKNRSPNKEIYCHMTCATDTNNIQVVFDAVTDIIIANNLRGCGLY
RGS16-Gao HTS – RGS16-Galphao interaction regulator (human); bead-based flow cytometry RGS16-Galphao binding, fluorescence; actives lie on both sides; binding response (% of control), % at 10 µM; actives 0.38% (n = 220,000); O15492+P09471;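 note: Galphao activated by GDP with aluminum fluoride before binding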
Target sequence (O15492 whole entry, looked up): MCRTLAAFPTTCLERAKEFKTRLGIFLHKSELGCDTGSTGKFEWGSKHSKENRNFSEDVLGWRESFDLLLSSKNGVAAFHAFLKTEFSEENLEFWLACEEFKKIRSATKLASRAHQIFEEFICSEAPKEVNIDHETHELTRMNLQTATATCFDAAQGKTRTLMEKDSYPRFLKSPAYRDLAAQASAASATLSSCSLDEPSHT
Target sequence (P09471 whole entry, looked up): as the sequence (P09471 whole entry, looked up) above
Avidin bead fluor – avidin bead compound fluorescence profile; AID 1775; actives 0.38% (n = 220,000); Avidin beads, compound fluorescence 488/530 nm, flow cytometry; hits give high values; fluorescence (KMESF) at 10 µM; in the data active = fluorescence above about 47
RGS7-Gao reg – human RGS7-Galphao interaction regulation. P09471. Multiplexed bead flow cytometry, RGS7-Galphao binding; actives lie on both sides. binding response (% of control), % at 10 µM. actives 0.35% (n = 220,000). AID 1439; in the data active = binding response below about 49% or above about 150%; inconclusive = no clear call, values can overlap the other calls; inactive = in between;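 note: fluorescent Galphao held in activated GDP-AlF4 state binding bead-coupled RGS7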
RGS8-Gao – regulators of human RGS8-Galphao interaction; actives 0.34% (n = 220,000); multiplexed bead flow cytometry, RGS8-Galphao binding; actives lie on both sides; response (percent of control binding), % at 10 µM; in the data active = response below about 60% or above about 140%; inactive = in between;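 note: Galphao activated as the GDP aluminium fluoride complex binding bead-coupled RGS8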
RGS4-Gao HTS – RGS4-Galphao interaction regulator (human); shares compounds with RGS16-Gao HTS; multiplexed bead flow cytometry, RGS–Galpha-o binding; RGS4–Galpha-o binding response, % at 10 µM; actives 99% (n = 1,600); AID 1504;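 note: fluorescently labeled Galpha-o bound to GDP with aluminium fluoride binding biotinylated RGS beads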
Avidin counter – biotin-avidin bead binding disruption counter-screen. 1,700 tested, under 10 active. inhibition, % at 10 µM. streptavidin beads, fluorescein-biotin binding, flow cytometry. shares compounds with RGS16-Gao HTS;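 active = inhibition above 50%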;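 note: median green fluorescence of gated singlet beads compared with DMSO control wells; 0% = DMSO wells and 100% = complete loss of bead fluorescence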
RGS8-Gao single – confirmation of regulators of human RGS8-Galphao interaction | binding response (% of control), % at 10 µM | shares compounds with RGS16-Gao HTS | AID 1836 | bead-based flow cytometry RGS8-Galphao binding, fluorescence; actives lie on both sides | actives 3% (n = 1,700); in the data active = binding response below about 72% or above about 130%; inactive = in between;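 note: Galphao activated as GDP AlF4 complex before binding bead RGS8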
RGS7-Gao single – RGS7-Galphao interaction regulation, single point confirmation; actives 7.8% (n = 1,700); response (percent of control binding), % at 10 µM; AID 1837; shares compounds with RGS16-Gao HTS; bead-based flow cytometry RGS7-Galphao binding; actives lie on both sides; in the data active = response below about 75% or above about 130%; inactive = in between;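 note: fluorescent Galphao activated with GDP and aluminum fluoride binding bead-coupled RGS7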
RGS16-Gao conf – RGS16-Galphao interaction regulation, single point confirmation | shares compounds with RGS16-Gao HTS | bead-based flow cytometry, RGS16-Galphao binding; actives lie on both sides | response (% of control binding), % at 10 µM | actives 4% (n = 1,700); in the data active = response below about 74% or above about 130%; inactive = in between;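 note: Galphao activated as the GDP aluminium fluoride complex binding bead-coupled RGS16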
RGS4-Gao single – confirmation of regulators of human RGS4-Galphao interaction. binding response (% of control), % at 10 µM. RGS4-Galphao binding, multiplexed bead flow cytometry; actives lie on both sides. shares compounds with RGS16-Gao HTS. actives 4% (n = 1,700); in the data active = binding response below about 74% or above about 130%; inactive = in between
RGS19-Gao conf – confirmation of regulators of human RGS19-Galphao interaction; shares compounds with RGS16-Gao HTS; bead-based flow cytometry RGS19-Galphao binding; actives lie on both sides; response (percent of control binding), % at 10 µM; actives 5% (n = 1,700); in the data active = response below about 50% or above about 160%; inactive = in between;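 note: 100% = no compound control and 0% = blank background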
Active calls of the source: *; ? = inconclusive; nt = not tested or not shown; [ ] = dose if it differs, or a comment. Compounds with a hit are over-represented: about 1.2% of the library has one in this group of screens. Unless noted, the rule behind the calls is not given here.

SMILES	GSH bead fluor	RGS4-Gao reg	RGS16-Gao HTS	Avidin bead fluor	RGS7-Gao reg	RGS8-Gao	RGS4-Gao HTS	Avidin counter	RGS8-Gao single	RGS7-Gao single	RGS16-Gao conf	RGS4-Gao single	RGS19-Gao conf
CCSc1ncnc2sc(C)c(C)c12	6	102.3	77.2	4	100.6	98.7	nt	nt	nt	nt	nt	nt	nt
Nc1ncnc(Oc2cccc3cccnc23)c1[N+](=O)[O-]	9	101.7	104.1	10	103.0	104.6	nt	nt	nt	nt	nt	nt	nt
COC(=O)c1ccccc1COn1c(=O)c[n+]([O-])c2ccccc21	19	231.2*[activator]	187.0	45	158.1*[activator]	91.4	nt	0.2	100.7	99.5	98.8	102.7	95.7
C=CCN1CCN(C(CCC)c2nnnn2Cc2ccco2)CC1 (stereo not given)	19	101.0	99.1	7	99.8	103.5	nt	nt	nt	nt	nt	nt	nt
CN=c1scc(-c2c[nH]c3ccccc23)n1C	10	101.7	105.5	24	102.7	104.6	nt	nt	nt	nt	nt	nt	nt
COc1ccccc1C(O)P(=O)(OC(C)C)c1ccc(N(C)C)cc1 (stereo not given)	65	99.2	97.3	7	100.9	103.8	nt	nt	nt	nt	nt	nt	nt
CCCC(C)NC(=O)COC(=O)c1cccc(NS(C)(=O)=O)c1 (stereo not given)	nt	94.2	102.7	6	?	101.5	nt	nt	nt	nt	nt	nt	nt
S=C(NCc1ccccc1)N1CCCCC1	19	89.6	89.4	10	89.4	92.7	nt	nt	nt	nt	nt	nt	nt
C=C(C)CCC1(C)NC(=O)N(c2ccccc2)N1 (stereo not given)	nt	41.3*	52.0	1	?	78.8	nt	-0.5	96.9	95.3	96.3	96.1	93.3
Cc1cccc(NC(=O)c2sc3nc(-c4ccccc4)cn3c2C)n1	22	101.6	91.8	9	100.6	100.2	nt	nt	nt	nt	nt	nt	nt
CC(C)CC(=O)Nc1cccc(C(C)O)c1 (stereo not given)	9	114.5	151.2	173*	203.1*[activator]	89.8	114.5*	1.9	101.8	106.1	99.3	101.6	136.7
COC(=O)c1c(NC(=O)COC(=O)CCS(=O)(=O)c2ccc(C)cc2)sc(C)c1C	9	92.1	255.4*[activator]	3	83.1	106.2	92.1*	0.7	104.3	138.9*[activator]	114.5	118.4	160.0*[activator]
O=C(CSc1nc2ccccc2c(=O)n1-c1ccccc1)NCc1ccc2c(c1)OCO2	12	102.2	98.8	22	103.5	97.4	nt	nt	nt	nt	nt	nt	nt
O=C(C(c1ccccc1)c1ccccc1)N1CCN(CCN2C(=O)c3cccc4cccc(c34)C2=O)CC1	9	102.5	102.9	6	nt	101.8	nt	-1.1	99.7	95.8	103.2	97.3	127.2
COc1ccccc1-c1cc(C(F)(F)F)nc(S(=O)(=O)CCCC(=O)NC(C)C)n1	5	89.8	95.1	19	101.7	100.1	nt	nt	nt	nt	nt	nt	nt
CS(=O)(=O)N(CC(=O)Nc1cccnc1)c1ccc2c(c1)OCO2	17	nt	nt	nt	nt	nt	nt	3.7	91.7	79.9	84.2	86.9	77.6
Cc1ccc(C(=O)N/N=C/C=C/c2ccccc2)o1	20	112.8	116.5	36	229.9*[activator]	98.1	112.8*	0.0	98.4	97.1	96.4	95.0	106.0
O=C(CCC1CCCCC1)Nc1cccnc1	38	nt	nt	nt	nt	nt	nt	2.4	101.7	99.7	99.6	100.6	100.2
O=C(NC1(C(F)(F)F)NC(=O)N(Cc2ccccc2)C1=O)c1cccnc1 (stereo not given)	31	106.2	102.9	6	102.9	100.8	nt	nt	nt	nt	nt	nt	nt
CCOC(=O)/C=C(\C)Sc1cc(O)c2ccccc2c1O	nt	80.9	11.2*	0	?	50.3*	80.9*	nt	nt	nt	nt	nt	nt
O=C(c1nn2c(C(F)(F)F)cc(-c3ccco3)nc2c1Br)N1CCCc2ccccc21	15	nt	nt	nt	nt	nt	nt	2.0	104.8	107.1	107.4	108.5	89.9
CCOP(=O)(OCC)C(C)(C)NC(=O)c1cc([N+](=O)[O-])cc([N+](=O)[O-])c1	50	nt	nt	nt	nt	nt	nt	-1.0	103.8	105.4	104.5	103.0	92.4
COc1ccc(NC(=O)CC(NCCc2ccccc2)C(=O)O)c(OC)c1 (stereo not given)	13	99.5	100.5	23	99.1	101.0	nt	nt	nt	nt	nt	nt	nt
CCOC(=O)N1CCN(C(=O)c2c(N)no[n+]2[O-])CC1	9	96.8	101.2	10	96.8	100.8	nt	nt	nt	nt	nt	nt	nt
O=C(/C=C/c1ccccc1)NC1CCSC1=O (stereo not given)	17	100.7	99.2	18	99.4	96.1	nt	nt	nt	nt	nt	nt	nt
SMILES	GSH bead fluor	RGS4-Gao reg	RGS16-Gao HTS	Avidin bead fluor	RGS7-Gao reg	RGS8-Gao	RGS4-Gao HTS	Avidin counter	RGS8-Gao single	RGS7-Gao single	RGS16-Gao conf	RGS4-Gao single	RGS19-Gao conf
COc1ccc(-c2cn3c(C)c(C(=O)Nc4cccc(C)n4)sc3n2)cc1	22	109.8	104.7	198*	181.0*[activator]	97.0	109.8*	-0.2	92.7	95.1	88.6	90.3	90.9
CCC(CC)C(=O)NCCc1ccc(OC)cc1	34	237.7*[activator]	nt	nt	nt	nt	nt	2.3	97.3	97.4	97.2	98.4	99.4
COc1ccc(C(=O)c2ccc(OC)c(Br)c2)cc1Br	11	120.3	253.9*[activator]	4	120.0	131.4	120.3*	-0.1	99.5	100.7	98.2	99.8	89.0
CCn1c(SCC(=O)N2CCCC(C)C2)nnc1-c1ccc(S(=O)(=O)N2CCN(C)CC2)cc1 (stereo not given)	40	nt	nt	nt	nt	nt	nt	0.1	99.4	96.8	95.9	98.1	99.8
COc1ccc(OCC(=O)N2CCN(c3nnc(-c4ccccc4)c4ccccc34)CC2)cc1	18	11.8*	8.3*	-1	15.0*	21.8*	nt	-1.0	111.1	119.8	115.3	115.3	99.0
CCN(c1ccc(N=Cc2c(O)n(Cc3ccc(OC)cc3)c(=O)c3ccccc23)cc1)C(C)C	155*	123.6	120.0	19	162.5*[activator]	102.8	123.6*	2.0	115.8	309.2*[activator]	193.7*[activator]	220.6*[activator]	472.9*[activator]
CCOc1ccc(CCNC(=O)c2[nH]c(C)c(C(C)=O)c2C)cc1OCC	10	nt	nt	nt	nt	nt	nt	2.7	101.3	96.0	99.0	98.1	91.3
CNC(=O)c1c(NC(=O)c2cccc(N3C(=O)CCC3=O)c2)sc2c1CCC2	nt	-2.7*	-3.7*	-1	?	3.9*	nt	-1.4	97.6	101.0	101.4	103.3	99.9
